Assay results from PubChem BioAssay AID686971 (National Center for Advancing Translational Sciences (NCATS), 2013).
About 7,500 (2.1%) of roughly 360,000 compounds were called active. Another 8% or so got no clear call; they are omitted. The list comes from a sample in which actives are over-represented; it also holds similar structures and randomly drawn compounds. Unmarked numbers belong to inactive results. Calls come from the whole dose curve; as a rule, active = well fitted cell-killing curve with a large enough effect; inconclusive = small, poorly fitted or top-dose-only effect, or effect the other way, or another doubt; inactive = no such curve, though single readings can be large or run the other way.

Assay: qHTS for induction of synthetic lethality in tumor cells producing 2HG: qHTS for the HT-1080-IDH1KD cell line
Conditions: HT-1080 IDH1 knockdown viability, ATP luminescence, 48 h; series mostly up to 46.1 µM; activity, negative = toxicity: at the top concentration
Excerpt: Unbiased genomic sequencing for 22 glioma genomes found recurrent mutation of IDH1 on chromosome 2q33, a gene encoding the cytosolic isoform of IIDH1 associated with the tri-carboxylic acid cycle (TCA) that catalyzes the oxidative decarboxylation of isocitrate, yielding alpha-ketoglutarate and CO2 via NADP+ to NADPH conversion. Subsequent studies confirmed the recurrent IDH mutations in up to 70% of secondary gliomas and in 10% of AML cases. In addition, the somatic mutation of cancer-associated IDH1 is a point mutation resulting in various amino-acid substituents at Arginine132 (IDH1 R132), a key residue found in the enzyme's active site that when mutated, results in the loss-of-function in metabolizing isocitrate but confers a gain-of-function to produce the oncometabolite 2-hydroxyglutarate (2HG). This in effect defines IDH1 as an oncogene and provides an extraordinary opportunity to discover chemical probes against mutant IDH1 that may translate into much needed new therapies for glioma and AML patients.
This assay aims to perform a synthetic-lethal screen for chemical probes specific for 2HG-producing tumor cells using matched paired cell lines (1) HT-1080-NT fibrosarcoma cell line that overproduces 2HG and (2) HT-1080-IDH1KD cell line which has IDH1 expression knocked-down. Desirable compounds are toxic to the NT fibrosarcoma cell line but not to the IDH1KD cell line. The data in this AID corresponds to the results of the qHTS against the HT-1080 IDH1KD cell line.
[1] Dang L, Jin S, Su SM. IDH mutations in glioma and acute myeloid leukemia. Trends of Mol Med. 2010; 16(9): 387-97.
[2] Dang L et al. Cancer-associated IDH1 mutations produce 2-hydroxyglutarate. Nature. 2010; 465(7300):966.
Molecular Libraries Probe Production Centers Network [MLPCN]
NIH Chemical Genomics Center [NCGC]
Assay Submitter (PI): Lenny Dang Ph.D., Agios Pharmaceuticals
Suspensions of trypsinized HT-1080-IDH1KD cells were dispensed into white, tissue culture-treated, solid 1536-well plates at 5uL/well (750 cells/well final concentration) in RPMI medium supplemented with 5% FBS. Plates were incubated at 37 degrees C for 2 hours, after which 23 nL of compounds or DMSO were delivered to each well using a pin tool. Plates were then incubated at 37 degrees C for an additional 48 hours. CellTiter-Glo viability reagent (Promega) was dispensed into wells (2.5uL/well) and incubated at room temperature for 10 minutes. The plates were measured on a PerkinElmer ViewLux plate reader for luminescent signal (clear filter, 1 sec exp.). DMSO-treated control wells and media-only (no cells) control wells were used to normalize %Activity of identified toxic compounds; DMSO-treated wells corresponded to 0%Activity (100% viability), while media-only controls were used to normalize 100%Activity (0% viability). To minimize variability between cell lines, both HT-1080-NT and HT-1080-IDH1KD lines were dispensed and treated with identical compound series in single batches.
Concentration-response curves were fitted to the signals arising from the resulting luminescence. The concentration-effect curves were then classified based on curve quality (r2), response magnitude and degree of measured activity, and compounds were subsequently categorized based on their curve class.
Potency is the fitted concentration of half-maximal effect.

SMILES	Potency	activity, negative = toxicity [%]
CCNC(=O)C1(C)CCCN1C(=O)c1ccc(N(C)C)cc1 (stereo unspecified)		18.9
CC(C)c1ccc(CC(=O)N2CCC2(C)C(=O)NS(=O)(=O)c2ccc(C(C)(C)C)cc2)cc1 (stereo unspecified)		6.81
COc1ccccc1CNc1nc(Nc2ccccc2Cl)c2sccc2n1		-14.8
COc1ccc(CC2c3cc(OC)c(OC)cc3CC[N+]2(C)CCC(=O)OCCCCCOC(=O)CC[N+]2(C)CCc3cc(OC)c(OC)cc3C2Cc2ccc(OC)c(OC)c2)cc1OC (stereo unspecified)	20.6 µM (active)	
Cc1ccc(Oc2ccc3c(c2)C(=O)N(c2cccc4cccnc24)C3=O)cc1		7.05
O=C(NC1CCCC1)C1c2ccccc2OCC(=O)N1CC(F)(F)F (stereo unspecified)		11.4
CC(=O)NN=C(C)c1ccc(NC(=O)C2CC2)cc1		-0.362
COc1ccc(CNc2nc(NCc3ccc(OC)cc3)c3ncn(C4CCCC4)c3n2)cc1	4.61 µM (active)	
COC(=O)[C@]12CCCCC=C1N(CCC1=CCCCC1)C(=O)[C@H](CC(=O)N1CCSCC1)C2		1.87
Cc1ccccc1OCCOc1ccc([N+](=O)[O-])cc1/C=N/n1cnnc1	4.61 µM (active)	
CCOC(=O)c1ccccc1OC(=O)Oc1ccccc1C(=O)OCC		-13.5
COc1ccc(Br)cc1/C=N/NC(=O)c1cccc(S(=O)(=O)N2CCOCC2)c1		-20.3
C[C@H]1CN([C@@H](C)CO)C(=O)c2cc(C3=CCCCC3)cnc2O[C@@H]1CN(C)C(=O)Cc1ccccc1		-8.68
C=CCC[C@H](CCCCC)OC(=O)/C=C/[C@H](O)[C@@H](O)C[C@@H](O)CC=C		-19.9
Cc1ccc(S(=O)(=O)N(Cc2cccc([N+](=O)[O-])c2)C(=O)N2CCN(C)CC2)cc1		-11.9
Cc1c(C(=O)NCc2ccc(C#N)cc2)sc(=O)n1Cc1ccc(C(=O)N(C)C)cc1		-10.5
Cc1ccc(CS(=O)(=O)c2ncc(Cl)c(C(=O)Nc3nnc(C)s3)n2)cc1	20.6 µM (active)	
COC(=O)C1=CN(Cc2ccc(OC)c(OC)c2)C=C(C(=O)OC)C1c1cccs1		-3.11
O=C(/C=C/c1cn(-c2ccccc2)nc1-c1ccc2c(c1)OCCO2)NCCCN1CCOCC1	20.6 µM (active)	
COc1ccc(CC(=O)NC2CCSc3ccccc32)cc1OC (stereo unspecified)		-1.88
Cc1cc(C)n2c(Nc3c(C)cccc3C)c(CCc3ccccc3)nc2n1		-3.88
Cc1nc2c(OCc3ccc(Cl)cc3)cccn2c1N(C)Cc1cccs1	16.4 µM (active)	
CCOc1ccccc1N1CCN(C(=O)COc2ccc3c(C)cc(=O)oc3c2)CC1		-13.8

SMILES	Potency	activity, negative = toxicity [%]
COc1cc(/C=N/NC(=O)c2cc(-c3ccccc3C)nc3ccccc23)cc(OC)c1O		-16.2
CCOc1ccc(-c2cc(C(=O)N/N=C/c3ccc(O)cc3)c3ccccc3n2)cc1	5.8 µM (active)	
CCN(CC)C(=O)C1=C(C)N(Cc2ccc(OC)cc2)C(=O)C(CC(=O)NCc2ccco2)C1 (stereo unspecified)		-4.38
CC(C)(C)CC(C)(C)NCC(O)COCCOc1ccc(Br)cc1 (stereo unspecified)	20.6 µM (active)	
CCOC(=O)[C@]12CCCC=C1N(CCC1=CCCCC1)C(=O)[C@H](CC(=O)NCCCOC)C2		-13.6
O=C(O)CC1=C(Nc2ccccc2)C(=O)N(c2ccccc2)C1c1ccc(Cl)cc1 (stereo unspecified)		0.642
O=C(Nc1ccc(F)cc1)c1ccc(S(=O)(=O)NCc2cccnc2)cc1		-20.1
CCc1nc2c(OCCOc3ccccc3)cccn2c1N(C=O)Cc1ccc(OC)cc1		-76.1
N=C1C(c2nc3ccccc3[nH]2)=C(O)CN1NC(=O)c1c[nH]c2ccccc12		4.62
CCNC(=S)Nc1ccc2c(c1)c(=O)n(C)n2Cc1ccc(Cl)cc1		3.42
O=C(CCl)Nc1cccc(CP(=O)(c2ccccc2)c2ccccc2)c1	5.17 µM (active)	
O=C(COc1ccc(Cl)cc1Cl)N/N=C/c1ccccn1		-20
CC(C)c1cc(CN2CCOCC2)cc(C(C)C)c1O		8.37
c1ccc(CNCc2ccc(CNCc3ccccc3)cc2)cc1		-9.72
COc1cccc(-c2cc3nc(NCCOc4ccccc4Cl)n(C)c(=O)c3s2)c1		10.4
CC(=O)Nc1cc(-c2ccc(N3CCN(C)CC3)cc2)cn2c(-c3cccc(C(=O)N(C)C)c3)cnc12		2.62
Cc1ccc(S(=O)(=O)NC2CCCCCC2)cc1		6.42
Cc1cccc(OCC(=O)NCCNC(=O)c2cccnc2)c1		-4.95
CC1C(=O)N(Cc2cn(Cc3ccco3)nn2)CCS(=O)(=O)N1Cc1ccc(-c2cccc(CO)c2)cc1 (stereo unspecified)		-0.032
CCOC(=O)C1CCCN(C(=O)/C=C/c2ccc(OC)cc2)C1 (stereo unspecified)		-3.51
COc1cc(OC)cc(C(=O)N[C@H](C(=O)NNC(=O)c2ccc(Br)cc2)C(C)C)c1		-0.904
CCOC(=O)C1=C(C)Nc2nc3ccccc3n2C1c1cccs1 (stereo unspecified)		-13
COc1ccccc1-c1cc2nc(NCc3cccc(Cl)c3)ccn2n1		-18.2
